A selection: hits, their analogues and other compounds. The true share with any hit is near 9%.
Luc counter – Kinase-Glo luciferase inhibition (counter-screen); Q27757; Kinase-Glo luciferase, ATP luminescence, 8 min; Potency, µM (highest dose often 38.3 µM), actives largely listed as inhibitors; 0.28% of 200,000 active; AID 1379; further: nearly all actives have a fitted effect of over 60% in size
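Inhibition of Kinase-Glo luciferase light generation was assessed at 10 uM ATP in pH 7.2 imidazole buffer, with luminescence measured after eight minutes at ambient temperature.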
IMPase Li inh – membrane-permeable IMPase blocker, potentiated with lithium. 0.35% of 210,000 active. CHO-M1 cells, IP1 TR-FRET (IP-One), carbachol + lithium. Potency, µM (titrated, usually from 59.4 µM), actives largely listed as inhibitors;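 further: IP1 builds up when IMPase is blocked and the TR-FRET signal falls; nearly all actives have a fitted effect of over 50% in size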
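CHO cells stably expressing M1 receptor (2000/well, cultured 16–30 h) treated 30 min at 37C with compound plus low lithium. Cytosolic IP1 by TR-FRET (665/620 ratio and 620 channel) after 10 min lysis; AC50 by Hill fit.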
ALDH1A1 inh – blocks purified human ALDH1A1 activity | 7.3% of 220,000 active | Potency, µM (series often up to 75.3 µM), most hits filed as inhibitors | Purified ALDH1A1, NADH fluorescence, propionaldehyde substrate; active means well fitted inhibition curve with a large enough effect, not every such curve was filed as active; inconclusive means small, poorly fitted or top-dose-only effect, or another doubt; inactive means no such curve, though single readings can be large or run the other way
HPGD inh – blocks human HPGD enzyme activity; Potency, µM, actives largely listed as inhibitors; 4.3% of 150,000 active; AID 894; purified HPGD, NADH fluorescence kinetic, PGE2 substrate; active means well fitted inhibition curve with a large enough effect, not every such curve was filed as active; inconclusive means small, poorly fitted or top-dose-only effect, or another doubt; inactive means no such curve, though single readings can be large or run the other way
Target sequence (P15428 whole entry, looked up): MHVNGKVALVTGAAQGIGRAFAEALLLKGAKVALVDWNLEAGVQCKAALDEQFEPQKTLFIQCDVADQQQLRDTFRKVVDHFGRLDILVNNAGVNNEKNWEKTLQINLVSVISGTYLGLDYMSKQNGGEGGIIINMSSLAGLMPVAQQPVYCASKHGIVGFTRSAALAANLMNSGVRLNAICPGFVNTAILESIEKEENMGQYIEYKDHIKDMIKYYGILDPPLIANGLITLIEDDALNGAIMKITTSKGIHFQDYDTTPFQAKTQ
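20 nM HPGD preincubated 15 min at room temperature with compound in 50 mM Tris-HCl pH 8, 0.01% Tween 20. Started with 1 mM NAD+ and 30 uM prostaglandin E2; NADH fluorescence (360/450 nm) read 5 times over 30-s intervals, last minus first.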
LMNA splice mod – modulators of lamin A splicing | AID 1487 | HeLa LMNA splicing GFP/RFP minigene ratio, 48 h | 0.01% of 200,000 active | Potency, µM (doses to about 46.1 µM), hits mostly inhibitors; active means well fitted inhibition curve with a large enough effect in the signal ratio, with a control signal flat, not every such curve was filed as active; inconclusive means small, poorly fitted or top-dose-only effect, or effect the other way, or a change in a side signal; the % refers to the signal ratio
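S3 HeLa stable clones carrying a lamin A-EGFP splicing minigene plus DsRed2 were seeded at 600 cells/well in Opti-MEM with 2% FBS, pin-dosed and incubated 48 h at 37°C. Acumen cytometry (488 nm) gave the GFP/RFP total-intensity ratio.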
Numbers stand for hits; – = inactive; ? = inconclusive; · = not tested or not shown; [ ] = remark or other dose. Unless noted, the call rests on the fitted dose curve; in most records, active means well fitted curve in the direction sought with a large enough effect; inconclusive means small, poorly fitted or top-dose-only effect, or another doubt; inactive means no such curve, though single readings can be large; an effect the other way counts as inactive or inconclusive.

SMILES	Luc counter	IMPase Li inh	ALDH1A1 inh	HPGD inh	LMNA splice mod
CCOC(=O)C1=C(O)c2ccccc2C(=O)/C1=C\c1ccc(C)cc1	–	–	7.94µM	14.1µM	?
CCC(C)N1C(=O)S/C(=C/c2ccc3c(c2)n(C)c(=O)n3C)C1=O (stereo not drawn)	–	–	?	·	·
Cc1ccc(N2CSC3=C(C#N)C(c4cccs4)CC(=O)N3C2)cc1 (stereo not drawn)	–	–	8.9µM	7.9µM	–
O=C(CSc1ccccn1)N1CCc2ccccc21	–	–	?	·	?
O=C(O)c1nn(-c2ccccc2-c2n[nH]c(=O)[nH]c2=O)c(=O)[nH]c1=O	–[7.66 µM]	–	–[13.5 µM]	–	·
Nc1ccc(N)c(Cl)c1	·	–	22µM	?	·
CC(C)n1nnc2cc(C(=O)O)ccc21	–	–	–	?	·
CC1=NOC2(C1)N(C)c1ccccc1C2(C)C (stereo not drawn)	–	–	–	–	–
COc1ccc(OCCC(=O)Nc2nccs2)cc1	–	–	–	·	·
O=C(NC(Cc1c[nH]c2ccccc12)c1nnc2n1CCCCC2)c1ccccc1Cl (stereo not drawn)	–	–	–	25µM	–
CSCCC(NS(=O)(=O)c1ccc2c(c1)oc(=O)n2C)C(=O)Nc1ccc(F)c(Cl)c1 (stereo not drawn)	·	·	·	·	–
COc1cc(C=O)ccc1OCCSc1ccc(C)cc1	–	–	?	18µM	–
CCOC(=O)C(CSCC(=O)c1ccc(Cl)cc1)NC(=O)OC(C)(C)C (stereo not drawn)	–	–	20µM	–	–
CCOC(=O)c1cc(C)nc(SC)c1C#N	·	·	40µM	·	·
CCCCCCCCCCC/C=C\C/C=C\CCCC(=O)O	–	–	–	–	·
Cc1ccc(/C(N)=N/OC(=O)c2cccs2)cc1	–	–	–	–	–
Cc1cccc(C)c1-n1c(C)cc(/C=N/NC(N)=S)c1C	–	–	?	–	–
CCSCCOC(=O)C1=C(C)NC(=O)NC1c1ccc2c(c1)OCO2 (stereo not drawn)	–	–	14µM	–	–
CCOc1ccc2nc(SC3CC(=O)N(c4ccc(OC)cc4OC)C3=O)sc2c1 (stereo not drawn)	–	–	25µM	·	?
O=C(Nc1ccc(NC(=O)c2cccs2)cc1)c1ccco1	–	–	–	–	–
O=C(COC(=O)c1cccs1)NCc1ccc2c(c1)OCO2	–	–	?	–	–
CCC(C(=O)Nc1nc(C)c(C(=O)OC)s1)c1ccccc1 (stereo not drawn)	–	–	–	·	–
c1ccc(-c2nnc3sc(-c4csc5c4CCCC5)nn23)cc1	–	–	7.9µM	11µM	–
CCN(CC)C(=O)CSc1nc2ccc(NC(=O)CSc3nccn3C)cc2s1	–	–	?	32µM	?
CC(C)COc1ccc(C(=O)Nc2sc3c(c2C(=O)O)CC(C)(C)OC3)cc1	–	–	20µM	·	·
SMILES	Luc counter	IMPase Li inh	ALDH1A1 inh	HPGD inh	LMNA splice mod
COc1ccccc1NC(=O)C1CCCN(c2ncnc3onc(-c4ccc(F)cc4)c23)C1 (stereo not drawn)	·	·	·	·	–
O=C(CCCCCn1c(=S)[nH]c2ccc(Br)cc2c1=O)NCC1CCCO1 (stereo not drawn)	–	–	–	2.8µM	–
O=C(/C=C/NCC(=O)c1ccccc1)c1ccc(Br)cc1	–	–	7.9µM	–	–
O=C(CSc1ccc(-c2ccccn2)nn1)NC1CCCCC1	–	–	–	·	–
O=C1CC(Nc2ccccc2)C(=O)N1c1ccc(N2CCOCC2)cc1 (stereo not drawn)	–	–	?	–	–
CC(C)CC(=O)NNC(=S)Nc1ccc(S(N)(=O)=O)cc1	–	–	11.2µM	·	·
O=C1Nc2cc(C(=O)N3CCc4ccccc4C3)ccc2S/C1=C\c1ccccc1	–	–	?	15.8µM	?
O=C1CSC(c2ccccc2[N+](=O)[O-])N1CCc1ccccc1 (stereo not drawn)	–	–	?	·	·
Cc1cccc(N=Cc2[nH]c3ccc(Br)c(Cl)c3c2O)c1	–	–	4.5µM	14µM	–
O=S1(=O)CC2SC(=S)N(Cc3ccccc3)C2C1 (stereo not drawn)	·	·	–	·	·
CN(C)C(CNC(=O)CCCc1c[nH]c2ccccc12)c1ccco1 (stereo not drawn)	–	–	–	–	–
Cc1ccc(-n2nnnc2-c2cnc3ccc(Cl)cc3c2-c2ccccc2)cc1	–	–	?	–	–
O=C(O)CSC1=NCCN1	–[7.66 µM]	–	–[13.5 µM]	–	·
CCCCCCn1c(SCC(C)C)nc2c1c(=O)[nH]c(=O)n2C	–	–	–	–	–
COCC(C)n1c(C)cc(C(=O)CSc2nc3ccccc3c(=O)[nH]2)c1C (stereo not drawn)	–	–	–	32µM	?
CCOc1cc(/C=C2\CCC/C(=C\c3cc(Cl)c(O)c(OCC)c3)C2=O)cc(Cl)c1O	–	–	2.5µM	16µM	–
Cn1c(=O)n(CCc2ccccc2)c(=O)c2c1nc1n2CCCN1Cc1ccccc1	–	–	?	–	?
CCOCC(=O)NCc1ccc2c(c1)OCO2	–	–	–	12.6µM	–
O=C(CSc1nnc(Cc2ccccc2)n1Cc1ccco1)NC1CCCC1	–	–	22µM	–	–
Cc1ccccc1OCC(=O)Nc1ccc(OCc2cc(=O)n3ccccc3n2)cc1	·	·	·	·	–
O=C1CCCC1C(O)c1ccc2ccccc2c1 (stereo not drawn)	–	–	–	–	·
Cc1nc2sccn2c1-c1csc(NCc2ccccc2)n1	–	–	11µM	–	–
CC(C)C(=O)Nc1ccc(C(=O)c2ccccc2)cc1	–	–	?	14.1µM	–
Cc1ccc(-c2nn(-c3ccccc3)c3[nH]c(=O)c(CNCc4ccccc4)cc23)cc1	–	–	?	–	?
O=C(CCCc1ccccc1)N1CCN(c2ccc([N+](=O)[O-])cc2)CC1	–	–	22.4µM	–	–[0.0737 µM]
S=C(NCc1ccco1)Nc1cc(Cl)c(Cl)cc1Cl	–	–	–	3.2µM	?
c1csc(-c2nn3c(C4COc5ccccc5O4)nnc3s2)c1 (stereo not drawn)	–	–	8.9µM	8.9µM	–
COc1ccccc1N1CCN(C(=O)c2c3c(nc4ccccc24)C(=O)N(C2CCCCC2)C3)CC1	·	·	·	·	–

High-throughput results as filed in PubChem BioAssay.
